Assay results: PubChem BioAssay AID1159580 (chemical genetic matrix, 2015)
Out of some 5,500 compounds screened, about 2,000 (36%) were called active. About 18% were inconclusive and are not listed. Rule as the data show it: active = normalized growth mostly below about 0.91 (no sharp cut-off); inconclusive = no clear call, values can overlap the other calls; inactive = mostly above about 0.92. The list shows a part of the results.

Assay: chemical genetic growth profiling, strain panel (AID 1159580);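 also: tested at 20 µM; growth read once vehicle control cultures reached saturation at 30 °C; 1 = growth at the plate median or of vehicle wells; lower values mean less growth of the strain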
Conditions: growth OD

Measured: normalized growth

CC(C)C1CCC(C(=O)N[C@@H](Cc2ccccc2)C(=O)O)CC1 (some centres not stated)
inactive: S. cerevisiae deletion strains, locus YJR075W, strain HOC1, hits give low values 0.992 | S. cerevisiae deletion strains, locus YKL009W, strain mrt4, hits give low values 0.963 | S. cerevisiae deletion strains, locus YKL068W, hits give low values 1 | S. cerevisiae deletion strains, locus YKL085W, strain MDH1 (second series), hits give low values 1 | S. cerevisiae deletion strains, locus YKL085W, strain MDH1, hits give low values 1 | S. cerevisiae deletion strains, locus YKL160W, strain elf1, hits give low values 0.971 | S. cerevisiae deletion strains, locus YKL190W, strain CNB1, hits give low values 0.976 | S. cerevisiae deletion strains, locus YKR001C, strain vps1, hits give low values 1.04 | S. cerevisiae deletion strains, locus YKR026C, strain gcn3, hits give low values 0.974 | S. cerevisiae deletion strains, locus YKR091W, strain srl3, hits give low values 0.978 | S. cerevisiae deletion strains, locus YLL001W, strain dnm1, hits give low values 0.957 | S. cerevisiae deletion strains, locus YLL026W, hits give low values 0.981 | S. cerevisiae deletion strains, locus YLL041C, strain sdh2, hits give low values 0.961 | S. cerevisiae deletion strains, locus YLR027C, strain aat2, hits give low values 0.985 | S. cerevisiae deletion strains, locus YLR039C, strain RIC1, hits give low values 0.969 | S. cerevisiae deletion strains, locus YLR058C, strain SHM2, hits give low values 1 | S. cerevisiae deletion strains, locus YLR102C, strain apc9, hits give low values 0.999 | S. cerevisiae deletion strains, locus YLR113W, strain HOG1, hits give low values 1.02 | S. cerevisiae deletion strains, locus YLR221C, strain rsa3, hits give low values 0.987 | S. cerevisiae deletion strains, locus YLR258W, strain gsy2, hits give low values 0.987 | S. cerevisiae deletion strains, locus YLR262C, strain YPT6 (second series), hits give low values 0.955 | S. cerevisiae deletion strains, locus YLR262C, strain YPT6, hits give low values 0.964 | S. cerevisiae deletion strains, locus YLR268W, strain sec22, hits give low values 1.01 | S. cerevisiae deletion strains, locus YLR320W, strain mms22, hits give low values 0.979 | S. cerevisiae deletion strains, locus YLR330W, strain CHS5, hits give low values 1 | S. cerevisiae deletion strains, locus YLR342W, strain FKS1 (second series), hits give low values 0.965 | S. cerevisiae deletion strains, locus YLR342W, strain FKS1, hits give low values 0.979 | S. cerevisiae deletion strains, locus YLR357W, strain rsc2, hits give low values 0.971 | S. cerevisiae deletion strains, locus YLR370C, strain arc18, hits give low values 0.959 | S. cerevisiae deletion strains, locus YLR371W, strain rom2, hits give low values 1.01 | S. cerevisiae deletion strains, locus YLR384C, strain iki3, hits give low values 0.965 | S. cerevisiae deletion strains, locus YLR418C, strain cdc73, hits give low values 1.05 | S. cerevisiae deletion strains, locus YML016C, strain PPZ1, hits give low values 1 | S. cerevisiae deletion strains, locus YML032C, strain rad52, hits give low values 1.02 | S. cerevisiae deletion strains, locus YML120C, strain ndi1, hits give low values 0.97 | S. cerevisiae deletion strains, locus YML124C, strain tub3, hits give low values 1.02 | S. cerevisiae deletion strains, locus YMR058W, strain fet3, hits give low values 0.98 | S. cerevisiae deletion strains, locus YMR078C, strain ctf18, hits give low values 1.02 | S. cerevisiae deletion strains, locus YMR125W, strain sto1, hits give low values 0.966 | S. cerevisiae deletion strains, locus YMR129W, hits give low values 0.977 | S. cerevisiae deletion strains, locus YMR205C, strain PFK2, hits give low values 0.967 | S. cerevisiae deletion strains, locus YMR223W, strain ubp8, hits give low values 1.02 | S. cerevisiae deletion strains, locus YMR231W, strain pep5, hits give low values 0.971 | S. cerevisiae deletion strains, locus YMR263W, strain SAP30, hits give low values 0.974 | S. cerevisiae deletion strains, locus YMR307W, strain GAS1, hits give low values 0.998 | S. cerevisiae deletion strains, locus YNL067W, strain RPL9B, hits give low values 0.999 | S. cerevisiae deletion strains, locus YNL071W, strain lat1, hits give low values 0.979 | S. cerevisiae deletion strains, locus YNL128W, strain TEP1, hits give low values 0.971 | S. cerevisiae deletion strains, locus YNL153C, strain GIM3, hits give low values 1 | S. cerevisiae deletion strains, locus YNL183C, strain NPR1, hits give low values 0.955 | S. cerevisiae deletion strains, locus YNL209W, strain ssb2, hits give low values 0.963 | S. cerevisiae deletion strains, locus YNL233W, strain BNI4, hits give low values 1.01 | S. cerevisiae deletion strains, locus YNL248C, strain rpa49, hits give low values 0.976 | S. cerevisiae deletion strains, locus YNL250W, strain rad50, hits give low values 1.01 | S. cerevisiae deletion strains, locus YNL271C, strain bni1, hits give low values 1.01 | S. cerevisiae deletion strains, locus YNL298W, strain CLA4, hits give low values 1.01 | S. cerevisiae deletion strains, locus YNL307C, strain MCK1, hits give low values 1.03 | S. cerevisiae deletion strains, locus YNL322C, strain KRE1 (second series), hits give low values 0.992 | S. cerevisiae deletion strains, locus YNL322C, strain KRE1, hits give low values 0.998 | S. cerevisiae deletion strains, locus YNR049C, strain mso1, hits give low values 0.975 | S. cerevisiae deletion strains, locus YNR052C, strain pop2, hits give low values 1.01 | S. cerevisiae deletion strains, locus YOL006C, strain TOP1, hits give low values 1.03 | S. cerevisiae deletion strains, locus YOL012C, strain htz1 1.07 | S. cerevisiae deletion strains, locus YOL147C, strain pex11, hits give low values 1.02 | S. cerevisiae deletion strains, locus YOR001W, strain rrp6, hits give low values 0.967 | S. cerevisiae deletion strains, locus YOR061W, strain CKA2, hits give low values 1 | S. cerevisiae deletion strains, locus YOR069W, strain VPS5, hits give low values 0.994 | S. cerevisiae deletion strains, locus YOR070C, strain gyp1, hits give low values 0.974 | S. cerevisiae deletion strains, locus YOR080W, strain dia2, hits give low values 0.977 | S. cerevisiae deletion strains, locus YOR083W, strain WHI5, hits give low values 0.984 | S. cerevisiae deletion strains, locus YOR106W, strain vam3, hits give low values 0.981 | S. cerevisiae deletion strains, locus YOR136W, strain idh2, hits give low values 1.02 | S. cerevisiae deletion strains, locus YOR144C, strain elg1, hits give low values 1.01 | S. cerevisiae deletion strains, locus YOR184W, strain ser1, hits give low values 1 | S. cerevisiae deletion strains, locus YOR231W, strain MKK1, hits give low values 0.966 | S. cerevisiae deletion strains, locus YOR265W, strain rbl2, hits give low values 0.975 | S. cerevisiae deletion strains, locus YOR270C, strain vph1, hits give low values 0.949 | S. cerevisiae deletion strains, locus YOR290C, strain snf2, hits give low values 0.962 | S. cerevisiae deletion strains, locus YOR316C, strain cot1, hits give low values 1 | S. cerevisiae deletion strains, locus YPL051W, strain arl3, hits give low values 0.976 | S. cerevisiae deletion strains, locus YPL055C, strain LGE1, hits give low values 0.996 | S. cerevisiae deletion strains, locus YPL078C, strain atp4, hits give low values 0.974 | S. cerevisiae deletion strains, locus YPL106C, strain sse1, hits give low values 0.96 | S. cerevisiae deletion strains, locus YPL240C, strain hsp82, hits give low values 0.981 | S. cerevisiae deletion strains, locus YPL241C, strain CIN2, hits give low values 0.983 | S. cerevisiae deletion strains, locus YPL256C, strain CLN2, hits give low values 0.982 | S. cerevisiae deletion strains, locus YPR119W, strain clb2, hits give low values 1.01 | S. cerevisiae deletion strains, locus YPR141C, strain kar3, hits give low values 1.02 | S. cerevisiae deletion strains, locus YPR163C, strain tif3, hits give low values 1.02 | S. cerevisiae deletion strains, locus YPR167C, strain met16, hits give low values 1.01 | S. cerevisiae deletion strains, strain wtn01, hits give low values 1 | S. cerevisiae strains, strain wild type, hits give low values 0.986
